# ULK1 inh: ULK1 kinase inhibitors, primary screen, biochemical, AlphaScreen | AlphaScreen Atg13 phosphorylation by ULK1, luminescence | inhibition, % at 5.96 µM | hit rate 1.9% among 30,000; in the data active = inhibition above about 43%;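 also: 0% = median of compound wells and 100% = no enzyme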
# Target sequence (O75385 whole entry, looked up): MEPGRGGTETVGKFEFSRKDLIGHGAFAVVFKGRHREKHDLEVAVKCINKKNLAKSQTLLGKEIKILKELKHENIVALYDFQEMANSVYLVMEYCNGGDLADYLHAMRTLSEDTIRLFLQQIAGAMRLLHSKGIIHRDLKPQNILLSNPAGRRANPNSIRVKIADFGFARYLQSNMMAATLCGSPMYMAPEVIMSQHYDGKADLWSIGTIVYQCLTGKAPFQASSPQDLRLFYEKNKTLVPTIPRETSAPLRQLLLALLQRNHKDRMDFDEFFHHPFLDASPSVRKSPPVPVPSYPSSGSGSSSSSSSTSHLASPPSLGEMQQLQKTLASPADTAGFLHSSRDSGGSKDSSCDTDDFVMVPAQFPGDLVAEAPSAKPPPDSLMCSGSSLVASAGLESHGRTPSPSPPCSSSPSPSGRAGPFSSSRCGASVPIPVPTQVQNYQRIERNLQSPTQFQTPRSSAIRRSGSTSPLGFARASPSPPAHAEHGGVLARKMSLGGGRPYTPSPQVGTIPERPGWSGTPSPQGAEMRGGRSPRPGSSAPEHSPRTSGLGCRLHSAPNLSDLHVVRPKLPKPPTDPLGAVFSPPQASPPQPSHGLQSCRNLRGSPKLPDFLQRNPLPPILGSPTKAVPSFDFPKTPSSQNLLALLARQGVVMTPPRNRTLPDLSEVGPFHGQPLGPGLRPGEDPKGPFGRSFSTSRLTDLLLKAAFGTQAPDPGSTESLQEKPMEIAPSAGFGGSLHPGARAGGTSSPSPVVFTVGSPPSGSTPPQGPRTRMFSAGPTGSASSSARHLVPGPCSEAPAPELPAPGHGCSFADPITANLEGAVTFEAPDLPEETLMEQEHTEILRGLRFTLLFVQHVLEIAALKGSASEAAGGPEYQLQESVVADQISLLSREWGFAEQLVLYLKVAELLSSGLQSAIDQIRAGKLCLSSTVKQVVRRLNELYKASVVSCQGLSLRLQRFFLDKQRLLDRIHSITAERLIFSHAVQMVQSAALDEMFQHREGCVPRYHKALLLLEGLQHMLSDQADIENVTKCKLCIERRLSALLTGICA
# ASK1 primary: ASK1 kinase inhibitors, primary screen, biochemical, AlphaScreen | Mitogen-activated protein kinase kinase kinase 5 (Homo sapiens), Q99683 | hit rate 0.99% among 22,000 | inhibition, % at 7.44 µM | AID 1159602, 2016 | AlphaScreen MKK6 phosphorylation by ASK1, luminescence; in the data active = inhibition above about 35%;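 also: 0% = median of compound wells and 100% = no enzyme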
# Numbers without * were called inactive; nt = not tested or not shown. In the library only some 2.5% were active in any assay of this set; here they are far more common.
SMILES,ULK1 inh,ASK1 primary
Cc1cccc(CNC(=O)Nc2ccc(-c3cn[nH]c3)cc2)c1,8.2,2.1
c1ccc2[nH]c(CNc3nc(Nc4ccc(-n5ccnc5)cc4)nc4c3ncn4-c3ccsc3)nc2c1,36.5,1.4
Cc1ccc(S(=O)(=O)/N=C2/C(Cl)=C(Cl)C(=O)c3ccccc32)cc1,-2.4,nt
NC(=O)c1ccccc1Nc1nc(Nc2ccc(N3CCOCC3)c(Cl)c2)ncc1Cl,80.4*,-88.2
O=C(Nc1cc(F)c(-c2cn[nH]c2)cc1N1CCC(O)CC1)[C@H]1Cc2ccccc2CN1,-4.6,25.4
CNC(=O)c1ccc(Nc2cc(Nc3ccccc3C(=O)NC)c(C(F)(F)F)cn2)nc1,87.4*,-9.0
Cc1cc(NCCN(C(C)C)C(C)C)nc(-c2c(C)noc2C)n1,-1.9,-12.6
N#Cc1cc(-c2ccnc(Nc3ccc(N)cc3)n2)ccc1N1CCC(O)CC1,85.5*,7.6
CNC(=O)c1ccccc1Nc1cc(NC(=O)Cc2ccsc2)ncc1C(F)(F)F,52.2*,-1.1
COc1ccc(CCNc2nc(Nc3cc(OC)c(OC)c(OC)c3)ncc2C)cc1,30.8,5.8
CNC(=O)c1ccccc1Nc1cc(NCc2ccccc2)ncc1C(F)(F)F,54.6*,6.1
Cc1cnc(CNC(=O)c2ccc3cncc(-c4ccccc4)c3n2)cn1,1.7,nt
O=C(Cc1cn(-c2ccc(NCCCN3CCCC3=O)nn2)c2ccccc12)Nc1ccc(Oc2ccccc2)cc1,-12.9,16.4
Cc1cc(NC2CC2)nc(N2CCC(N3CCOCC3)CC2)n1,-1.5,-12.8
c1ccc(CN2CCC(Nc3ccnc(Oc4ccccc4)n3)CC2)cc1,5.6,-13.2
N[C@@H](Cc1ccc(O)c(O)c1)C(=O)O,32.5,nt
Cn1cnnc1-c1ccc(Nc2nccc(-c3cc(C#N)cc(N4CCOCC4)c3)n2)cc1,-13.7,11.9
c1ccc(Nc2nc(NCCN3CCOCC3)c3ncn(C4CCCCC4)c3n2)cc1,-10.4,10.8
Oc1ccc(Cl)c2cccnc12,11.4,nt
CC(=O)c1cccc(-c2nc(C)cc(NCCN(C(C)C)C(C)C)n2)c1,9.0,2.3
O=C(NCCN1CCOCC1)c1cnc(N2CCN(c3ccccn3)CC2)s1,6.3,5.1
CN(C)c1cccc(Nc2nc(NC3CCN(Cc4ccccc4)CC3)c3ncn(-c4ccccc4)c3n2)c1,9.8,9.8
CNC(=O)c1ncccc1Nc1cc(Nc2ccc3c(c2)NC(=O)C3)ncc1C(F)(F)F,4.1,8.9
CNC(=O)c1ncccc1Nc1cc(Nc2ccc3c(c2)CC(=O)N3)ncc1C(F)(F)F,10.8,23.4
c1cc(-c2ccnc(Nc3ccc(-c4nn[nH]n4)cc3)n2)cc(N2CCOCC2)c1,-23.7,-3.8
SMILES,ULK1 inh,ASK1 primary
Cc1noc(C)c1-c1cc(C(=O)NCCCN2CCCC2=O)ccn1,5.5,-0.6
CC(=O)Nc1ccc(Nc2nc(Nc3ccncn3)nc3c2ncn3CCN2CCCC2=O)cc1,-11.6,3.8
NC(=O)c1ccc(C(=O)Nc2nccc(-c3ccccc3)n2)cc1,-8.9,13.1
Nc1nccc(-c2ccc3nc(C4COc5ccccc5C4)[nH]c(=O)c3c2)n1 (stereo unspecified),-0.7,14.5
Fc1ccc2c(c1)nc(NCCCN1CCOCC1)c1nccn12,3.8,nt
COCCNC(NC(=O)c1ccco1)C(Cl)(Cl)Cl (stereo unspecified),-8.7,nt
CC(=O)Nc1ccc(NC(=O)Cc2cn(-c3ccc(NCCCN4CCCC4=O)nn3)c3ccccc23)cc1,43.9*,5.2
CC(C)(C)NC(=O)NCc1nnnn1-c1cccc(F)c1,9.6,nt
CCN(CC)C(=O)C1CCCN(c2nc(Nc3ccc(N4CCOCC4)cc3)c3ncn(CCN4CCCC4=O)c3n2)C1 (stereo unspecified),1.5,2.8
O=C(c1cc2nc(-c3ccco3)cc(C(F)(F)F)n2n1)N1CCCCC1,-5.6,nt
Cc1cc(Nc2ncc(Cl)c(Nc3ccccc3C(N)=O)n2)ccc1N1CCOCC1,70.3*,-92.4
CNC(=O)c1cccnc1Nc1cc(NC(=O)Cc2ccc(OC)cc2)ncc1C(F)(F)F,43.1*,0.0
CCN(CC)C(=O)C1CCCN(c2cc(C(=O)Nc3ccc(N4CCOCC4)cc3)ccn2)C1 (stereo unspecified),59.6*,-36.4
COC(=O)c1ccc(/C=C/C(=O)c2ccc3c(c2)OCCO3)cc1,43.3*,nt
COc1cc(Nc2nc(NCc3ccccc3)c3[nH]cnc3n2)cc(OC)c1OC,67.4*,-18.7
O=C(NC1CCNCC1)c1ccncc1F,5.7,-8.6
O=C1/C(=C\c2cccs2)N2CCC1CC2,10.2,nt
CC(C)n1cnc2c(Nc3ccc4c(c3)OCO4)nc(NCc3ccc4c(c3)OCO4)nc21,-11.1,39.9*
CCCCC(CC)CCC(CC(C)C)OS(=O)(=O)O (stereo unspecified),94.6*,nt
COc1ccc(Nc2ncc(-c3ccccc3)cn2)cc1,4.3,nt
COc1cc(Nc2nc(Nc3ccc(-n4ccnc4)cc3)ncc2C)cc(OC)c1OC,59.8*,12.3
O=C(C1CCC(Nc2nccc(-c3ccc4nc(C5CC5)[nH]c(=O)c4c3)n2)CC1)N1CCCC1 (stereo unspecified),23.2,-5.7
CC(=O)Nc1ccc(Nc2nc(Nc3ccc(-n4ccnc4)cc3)nc3nc[nH]c23)cc1,52.1*,-12.7
COc1cc(N2CCOCC2)ccc1Nc1cc(Nc2ccccc2C(N)=O)c(C(F)F)cn1,82.9*,-30.6
CC(C)N(CCNC(=O)C1CCN(c2ccc(N3CCCC3CO)nn2)CC1)C(C)C (stereo unspecified),55.6*,2.2
SMILES,ULK1 inh,ASK1 primary
CCNc1cc(C)nc(N2CCN(S(=O)(=O)c3cc(Br)ccc3OCC)CC2)n1,-22.6,nt
COc1ccc(-c2cncc3ccc(C(=O)NCc4ccccc4)nc23)cc1,25.7,nt
CCN(CC)C(=O)C1CCCN(c2cc(C(=O)NCCc3ccc(OC)cc3)c3ccccc3n2)C1 (stereo unspecified),7.0,-11.4
COc1cc(Nc2nccc(NCCCN3CCCC3=O)n2)cc(OC)c1OC,52.0*,-1.1
CNS(=O)(=O)c1ccccc1Nc1nc(Nc2ccc(N3CCOCC3)cc2OC)ncc1Br,91.2*,-46.2
CCN(CC)C(=O)C1CCCN(c2nc3ccc(C(=O)NCc4ccccc4)cc3s2)C1 (stereo unspecified),3.4,-1.5
CNC(=O)c1cc(F)ccc1Nc1cc(Nc2ccc3c(c2)NC(=O)C3)ncc1C(F)(F)F,63.9*,1.2
COc1cc(Nc2nc(Nc3cccnc3)nc3nc[nH]c23)cc(OC)c1OC,22.5,-2.5
CNC(=O)c1ccccc1Nc1cc(NC(=O)Cc2cccs2)ncc1C(F)(F)F,46.5*,3.8
CCOC(=O)N1CCN(C(=S)NC(=O)/C=C/c2cccs2)CC1,5.7,nt
Cn1c(Nc2nc(NCCc3ccc(O)cc3)c3ncn(C4CCCCC4)c3n2)nc2ccccc21,44.5*,-1.5
CC(C)n1cnc2c(Nc3ccccc3)nc(NCc3cccnc3)nc21,54.1*,3.1
O=C1CCCN1CCCNc1nc(Nc2ccncc2)nc2c1ncn2-c1ccsc1,25.9,9.4
c1ccc2c(-c3nc4ncnc(NCCN5CCOCC5)c4[nH]3)csc2c1,-13.7,-2.0
c1ccc(CNc2nc(NCc3ccc4c(c3)OCO4)nc3c2ncn3-c2ccccc2)cc1,10.9,5.8
CC1CN(c2ncn(-c3ccc(Nc4ncc5ccc(-c6cnn(C)c6)c(Cl)c5n4)cc3)n2)CC(C)O1 (stereo unspecified),53.1*,6.0
COc1ccc(CC(=O)Nc2cc(Nc3ccccc3NC(C)=O)c(C(F)(F)F)cn2)cc1,41.2,6.8
COc1ccc(CCNc2nc(Nc3ccc(-n4ccnc4)cc3)nc3nc[nH]c23)cc1,26.8,-16.9

# Screening results deposited in PubChem BioAssay by The Scripps Research Institute Molecular Screening Center.
